This note sets out measurements from PubChem BioAssay (Tox21).

Assay [1] can be described thus: qHTS assay to identify small molecule antagonists of the glucocorticoid receptor (GR) signaling pathway - cell viability counter screen (AID 720693). Note: nearly all actives have a fitted effect of over 55% in size. Note: potency is the fitted concentration of half-maximal effect.
Assay [2] is described as follows: qHTS assay for identifying genotoxic compounds that show differential cytotoxicity against isogenic chicken DT40 cell lines with known DNA damage response pathways - wild type cell line (AID 743012). Note: nearly all actives have a fitted effect of over 60% in size. Note: potency is the fitted concentration of half-maximal effect. An outline of the steps: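 Wild type DT40, 300 cells/well, ~0.5 h settle at 37 C/5% CO2; compounds in DMSO added by pintool; 40 h at 37 C/5% CO2; CellTiter-Glo, 30 min RT; luminescence.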
On the technique in general: In qHTS, concentration-response curves come from the screen itself.

The nature of assay [3]: qHTS assay for identifying genotoxic compounds that show differential cytotoxicity against isogenic chicken DT40 cell lines with known DNA damage response pathways - Rev3 mutant cell line (AID 743014). Note: nearly all actives have a fitted effect of over 55% in size. Note: potency is the fitted concentration of half-maximal effect.
A short description of assay [4]: qHTS assay for identifying genotoxic compounds that show differential cytotoxicity against isogenic chicken DT40 cell lines with known DNA damage response pathways - Rad54/Ku70 mutant cell line (AID 743015). Note: nearly all actives have a fitted effect of over 60% in size. Note: potency is the fitted concentration of half-maximal effect.
The nature of assay [5]: qHTS assay to identify small molecule antagonists of the androgen receptor (AR) signaling pathway - cell viability counter screen (AID 743033; note: nearly all actives have a fitted effect of over 45% in size; note: potency is the fitted concentration of half-maximal effect).
Assay [6] is described as follows: qHTS assay to identify small molecule antagonists of the androgen receptor (AR) signaling pathway using the MDA cell line - cell viability counter screen (AID 743041; note: nearly all actives have a fitted effect of over 45% in size). An outline of the steps: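 MDA-kb2 AR-luc human breast carcinoma cells (MMTV-luciferase, AR/GR responsive) were treated with compounds plus R1881 agonist for 16 h at 37 °C. Viability was read as CellTiter-Fluor fluorescence in the same wells as the reporter assay.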

Assay [7] concerns the target Androgen receptor (Homo sapiens) (UniProt P10275). The assay can be described thus: qHTS assay to identify small molecule antagonists of the androgen receptor (AR) signaling pathway (AID 743035; active = well fitted inhibition curve with a large enough effect in the signal ratio in the repeat runs, not every such curve was filed as active; the % refers to the signal ratio). An outline of the steps:
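Fluorescence from a beta-lactamase FRET substrate (LiveBLAzer B/G, 2 h, room temperature) measured inhibition of R1881-stimulated signaling in GeneBLAzer AR-UAS-bla HEK293 cells exposed to compound for 16 h at 37C.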

Assay [8] has the same target. Put plainly: qHTS assay to identify small molecule agonists of the androgen receptor (AR) signaling pathway (AID 743036; active = well fitted activation curve with a large enough effect in the signal ratio in the repeat runs, with a control signal flat, not every such curve was filed as active; the % refers to the signal ratio). A digest of the protocol: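 In this Tox21 qHTS, 2,000 HEK293 AR-bla cells per well were incubated with compounds for 16 h at 37C and 5% CO2. Fluorescence intensity was recorded 2 h after adding LiveBLAzer B/G FRET substrate at room temperature.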

Assay [9] shares this target. Put plainly: qHTS assay to identify small molecule agonists of the androgen receptor (AR) signaling pathway using the MDA cell line (AID 743040; note: nearly all actives have a fitted effect of over 20% in size). An outline of the steps: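 MDA-kb2 breast carcinoma cells stably carrying an MMTV-driven luciferase reporter (AR- and GR-responsive) were seeded and held 5 h at 37C, 0% CO2, then exposed to compounds in DMSO for 16 h. Luminescence was read 30 min after ONE-Glo addition.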

Assay [10] shares this target. Put plainly: qHTS assay to identify small molecule antagonists of the androgen receptor (AR) signaling pathway using the MDA cell line (AID 743042; note: nearly all actives have a fitted effect of over 55% in size). A digest of the protocol: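 MDA-kb2 cells (human breast carcinoma, stably carrying an MMTV-luciferase reporter responsive to AR and GR) were plated at 3,000 cells/well and preincubated 5 hr at 37C, then given compound plus R1881 agonist for 16 h. ONE-Glo luminescence was read.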

Where “and” joins values, the source holds several entries; their conditions need not be identical. Equal values may be shown once. Results filed as inconclusive are left out. More than one record can exist for a structure, and the calls need not agree. Calls of active or inactive are those of the source. Unless noted, calls come from the whole dose curve; as a rule, active = well fitted curve in the direction sought with a large enough effect in the repeat runs; inconclusive = weak or mixed curves; inactive = no such curve, though single readings can be large; an effect the other way counts as inactive or inconclusive.

Androgen receptor (Homo sapiens), sequence (P10275 whole entry, looked up): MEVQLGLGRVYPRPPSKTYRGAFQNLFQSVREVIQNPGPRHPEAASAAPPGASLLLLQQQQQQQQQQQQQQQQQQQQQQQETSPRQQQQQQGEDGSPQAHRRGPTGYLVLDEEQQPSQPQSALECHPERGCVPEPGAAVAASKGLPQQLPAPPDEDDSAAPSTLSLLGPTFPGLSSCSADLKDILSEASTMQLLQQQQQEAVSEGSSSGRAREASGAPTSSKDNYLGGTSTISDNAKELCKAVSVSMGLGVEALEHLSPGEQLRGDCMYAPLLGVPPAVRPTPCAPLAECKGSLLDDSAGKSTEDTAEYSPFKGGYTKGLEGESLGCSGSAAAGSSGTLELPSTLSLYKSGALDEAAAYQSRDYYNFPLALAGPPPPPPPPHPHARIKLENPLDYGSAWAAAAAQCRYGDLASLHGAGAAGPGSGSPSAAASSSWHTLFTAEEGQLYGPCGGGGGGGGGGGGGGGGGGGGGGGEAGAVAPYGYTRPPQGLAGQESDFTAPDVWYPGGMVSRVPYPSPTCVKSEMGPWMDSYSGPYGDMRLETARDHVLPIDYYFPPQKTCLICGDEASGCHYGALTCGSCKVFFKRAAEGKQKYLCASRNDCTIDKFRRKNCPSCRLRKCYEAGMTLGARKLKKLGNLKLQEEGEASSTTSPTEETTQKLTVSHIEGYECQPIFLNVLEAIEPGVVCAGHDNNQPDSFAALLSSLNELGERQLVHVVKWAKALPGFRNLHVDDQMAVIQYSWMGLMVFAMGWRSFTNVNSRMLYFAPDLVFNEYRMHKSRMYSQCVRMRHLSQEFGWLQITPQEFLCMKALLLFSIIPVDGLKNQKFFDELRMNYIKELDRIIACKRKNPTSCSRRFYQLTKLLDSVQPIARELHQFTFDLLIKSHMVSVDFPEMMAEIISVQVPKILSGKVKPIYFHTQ

Take `CC(C(=O)O)c1ccc(C(=O)c2cccs2)cc1` (centres undefined): the Potency result in [1], in assay [2], in assay [3], in assay [4], in assay [5] and in [6] was “inactive” in each case.
Turning to `CCN(CC)c1ccc(C(=C2C=CC(=[N+](CC)CC)C=C2)c2ccc(S(=O)(=O)O)cc2S(=O)(=O)[O-])cc1`, the Potency is 21.9 µM (active) in [1], 24.3 µM (active) in assay [2] and 21.9 µM (active) in [5]. For the same compound, the Potency entry in [3], in [4], in assay [7], in [9], in [6] and in assay [10] was “inactive” throughout. Further, the call in assay [8] was inactive.
With `C1=CCC2CC=CC2C1` (centres undefined), the Potency result in assay [1], in assay [2], in [3], in assay [4], in assay [5] and in assay [7] was “inactive” throughout. Also, the Potency result in assay [9], in [6] and in [10] was “inactive” in each case. The result in [8] was inactive.
On to `CC1CCCC(=O)C1=O` (centres undefined), for which the Potency entry in assay [1], in assay [2], in [3], in [4], in assay [5] and in [7] was “inactive” in each case. Moreover, the Potency entry in [9], in [6] and in assay [10] was “inactive” in each case. The call in assay [8] was inactive.
With `C=Cc1ccc(OC(C)=O)cc1`, the Potency result in assay [1], in assay [2], in assay [3], in assay [4], in [5] and in assay [7] was “inactive” each time. The Potency result in assay [9], in assay [6] and in [10] was “inactive” each time. The outcome in [8] was inactive.
In the case of `CC(=O)c1ccc[nH]1`, the Potency result in [1], in assay [2], in assay [3], in [4], in [5] and in assay [9] was “inactive” each time. Besides, the Potency entry in assay [6] and in assay [10] was “inactive” each time. Moreover, the call in [8] was inactive.
As for `O=C1CC[C@@H](C(=O)O)N1`, the Potency entry in [1], in [2], in assay [3], in assay [4], in assay [5] and in assay [7] was “inactive” throughout. Also, the Potency entry in assay [9] and in assay [10] was “inactive” each time. The compound was classed as inactive in [8].
`O=S(=O)(O)CO`: the Potency result in assay [1], in [2], in assay [3], in assay [4], in [5] and in assay [6] was “inactive” in each case.
Turning to `CN1C(CSCC(F)(F)F)Nc2cc(Cl)c(S(N)(=O)=O)cc2S1(=O)=O` (centres undefined), the Potency result in [1], in [5], in assay [7], in assay [9], in assay [6] and in assay [10] was “inactive” in each case. Further, the figures for the Potency in [2], in [3] and in assay [4] were 11.9 µM (active), 26.6 µM (active) and 23.7 µM (active), respectively. Also, the compound was classed as inactive in assay [8].
As to `COc1ccc2nc(S(=O)Cc3ncc(C)c(OC)c3C)[nH]c2c1` (centres undefined), the Potency result in assay [1], in [5] and in assay [6] was “inactive” each time. The Potency in [2] is 21.1 µM (active) and inactive; in assay [3], 26.6 µM (active) and inactive; in assay [4], 26.6 µM (active).
On to `O=C(O)CCS`, for which the Potency result in assay [1], in [2], in [3], in [4], in [5] and in assay [6] was “inactive” throughout.
For `CNCc1ccc(NC(=O)c2c[nH]c3c2C(=O)CCC3)cc1`, the Potency entry in assay [1], in assay [5] and in assay [6] was “inactive” each time. The Potency in [2] was 61.1 µM (active); in assay [3], 54.5 µM (active); in assay [4], 54.5 µM (active).
In the case of `Cc1ccc(NC(=O)N(C)C)cc1NC(=O)N(C)C`, the Potency result in assay [1], in [2], in [3], in [4], in [5] and in [6] was “inactive” in each case.
For the compound `CCCC(=O)OC(=O)CCC`, the Potency result in [1], in assay [2], in [3], in [4], in assay [5] and in [6] was “inactive” each time.
On to `O=C(O)c1ccc(O)cc1O`, for which the Potency result in assay [1], in assay [2], in [3], in assay [4], in [5] and in [6] was “inactive” in each case.
On to `CCCCCCC(CO)CCCC` (centres undefined), for which the Potency entry in assay [1], in [2], in [3], in [4], in assay [5] and in assay [6] was “inactive” in each case.
Turning to `CC(CO)(CO)C(=O)O`, the Potency result in assay [1], in assay [2], in assay [3], in assay [4], in assay [5] and in [6] was “inactive” in each case.
As to `CCCCCC`, the Potency entry in assay [1], in assay [2], in assay [3], in assay [4], in assay [5] and in assay [6] was “inactive” in each case.
As to `C=CC(=O)NC(C)C`, the Potency result in [1], in assay [2], in assay [3], in assay [4], in [5] and in assay [6] was “inactive” throughout.
In the case of `CC(C)c1ccc(C#N)cc1`, the Potency entry in assay [1], in [2], in [3], in assay [4], in [5] and in assay [6] was “inactive” throughout.
In the case of `COc1ccc(-n2nc(C(F)F)cc2-c2ccc(S(C)=O)cc2)cc1` (centres undefined), the Potency entry in [1], in assay [5] and in assay [6] was “inactive” each time. Moreover, the Potency is 61.1 µM (active) in assay [2], 30.6 µM (active) in [3] and 54.5 µM (active) in [4].
As to `CC(C)(C)CCCCCCOC(=O)c1ccccc1C(=O)OCCCCCCC(C)(C)C`, the Potency entry in assay [1], in [2], in [3], in [4], in assay [5] and in assay [6] was “inactive” each time.
Take `CCCCCCOC(=O)CCCCC`: the Potency entry in [1], in assay [2], in assay [3], in [4], in [5] and in assay [6] was “inactive” throughout.
As to `CC(=O)OCC1=C(C(=O)O)N2C(=O)[C@@H](NC(=O)CSc3ccncc3)[C@H]2SC1`, the Potency entry in [1], in assay [2], in [3], in assay [4], in assay [5] and in [6] was “inactive” each time.
Turning to `C=CCOC(=O)COCCC(C)C`, the Potency entry in assay [1], in [2], in [3], in assay [4], in assay [5] and in assay [6] was “inactive” throughout.
For `CCCCCCCCCCCC(=O)OCC(O)CO` (centres undefined), the Potency entry in assay [1], in assay [3], in [5] and in [6] was “inactive” throughout. The Potency result is “inactive and 61.1 µM (active)” in [2]; “inactive and 61.1 µM (active)” in assay [4].
Turning to `COC(C)(C)OC`, the Potency result in [1], in assay [2], in [3], in assay [4], in [5] and in assay [6] was “inactive” each time.
For `CC[C@H]1OC(=O)[C@H](C)[C@@H](O[C@H]2C[C@@](C)(OC)[C@@H](O)[C@H](C)O2)[C@H](C)[C@@H](O[C@@H]2O[C@H](C)C[C@H](N(C)C)[C@H]2O)[C@](C)(O)C[C@@H](C)CN(C)[C@H](C)[C@@H](O)[C@]1(C)O`, the Potency entry in assay [1], in [5] and in assay [6] was “inactive” each time. For the same compound, the Potency in assay [2] was 3.76 µM (active) and 2.87 µM (active); in [3] it was 2.11 µM (active) and 1.81 µM (active); in assay [4], 3.76 µM (active) and 2.56 µM (active).
